Shown are actives, neighbours in structure and some others; about 2.3% of the full set was active somewhere.
Pol kappa inh: DNA polymerase kappa (human) inhibition | Q9UBT6 | purified Pol kappa, fluorescent DNA synthesis assay, 10 min | Potency, µM (titrated, usually from 107 µM), for inactives: top-dose activity, negative = inhibition, usual class: inhibitors | 400,000 compounds, 0.53% hits | AID 588579; further: on the % scale 0 is the no-effect control and ±100 the full control effect
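Kinetic fluorescence readout at 0 and 10 min followed reaction start with substrate at 50 nM final. Beforehand, enzyme (10 nM Pol kappa) stood 15 min with compound at room temperature; buffer-only wells were negative controls.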
POLH inh: inhibitors of human DNA polymerase eta; 390,000 compounds, 1.2% hits; Potency, µM (titrated, usually from 114 µM), for inactives: top-dose activity change, negative = inhibition, most hits filed as inhibitors; AID 588591; Q9Y253; recombinant Pol eta, fluorescent DNA replication assay; further: on the % scale 0 is the no-effect control and ±100 the full control effect
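Fluorescent replication assay: 50 nM final substrate added after a 15 min room-temperature compound preincubation with 10 nM enzyme. Signal taken at 0 min and again at 10 min.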
Pol beta inh: DNA polymerase beta (human) inhibition; Pol beta primer extension/strand displacement, fluorescence kinetic; Potency, µM (titrated, usually from 114 µM), for inactives: at the top dose activity change, negative = inhibition, hits mostly inhibitors; 340,000 compounds, 1.3% hits; P06746; further: on the % scale 0 is the no-effect control and ±100 the full control effect
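Preincubation: enzyme (10 nM) with compound, 15 min, RT. Reaction: substrate added to 50 nM final. Reads: 0 and 10 min. Analysis: normalized, Hill fit.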
WRN inhibitor: WRN helicase (human) inhibition | Q14191 | WRN helicase unwinding, fluorescent forked duplex, kinetic | Potency, µM (doses to about 114 µM), for the others: top-dose activity change, negative = inhibition, hits mostly inhibitors | 360,000 compounds, 0.46% hits | AID 651768; further: on the % scale 0 is the no-effect control and ±100 the full control effect; nearly all actives have a fitted effect of over 55% in size
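Primary qHTS, 1536-well format. 20 nM WRN + compound, 15 min RT; start with 100 nM forked fluorophore/quencher duplex, 2 mM ATP (final); kinetic read ex 525/em 598 nm.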
Pol iota inh: inhibitors of human DNA polymerase iota | AID 588590 | Potency, µM (top dose mostly 115 µM), without a hit: top-dose activity, negative = inhibition, usual class: inhibitors | Q9UNA4 | Pol iota fluorescent replication assay, 10 min | 390,000 compounds, 1% hits
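Fluorescent replication assay read twice, at 0 min and 10 min after adding 50 nM (final) substrate. Enzyme (10 nM) and compounds were first incubated 15 min at room temperature; enzyme-free buffer wells were negative controls.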
* = called active by the depositor; u = inconclusive; x = no result given; [ ] = remark or other dose. The call rests on the fitted dose curve; in most records, active means well fitted curve in the direction sought with a large enough effect; inconclusive means small, poorly fitted or top-dose-only effect, or another doubt; inactive means no such curve, though single readings can be large; an effect the other way counts as inactive or inconclusive. Potency means the concentration at half of the fitted maximal effect.

SMILES	Pol kappa inh	POLH inh	Pol beta inh	WRN inhibitor	Pol iota inh
CCc1nc(Oc2cccc(F)c2)c2oc3ccccc3c2n1	-3%[60.1 µM]	-17%	-1%	x	23%
COc1cc(/C=C2/C(=N)N3C(SC)=NSC3=NC2=O)ccc1OC(=O)c1ccco1	-15%	-7%	3%	-31%	u
Cc1cn(C2CC3OCC(NC(=O)C(NC(=O)OC(C)(C)C)C(C)OCc4ccccc4)C3O2)c(=O)[nH]c1=O (stereo unspecified)	6%	x	x	x	10%
COc1cccc(N=c2oc3c(C)ncc(CO)c3cc2C(=O)Nc2ccccc2OC)c1	x	x	0%	x	x
COC(=O)c1c(C)sc(-c2c(-c3ccc4c(c3)OCCO4)[nH]c3[nH]c(=O)[nH]c(=O)c23)c1O	u	x	40µM*	x	u
CCCCCOc1ccc(C(=O)N(Cc2ccccc2)C2CCS(=O)(=O)C2)cc1 (stereo unspecified)	0%[60.1 µM]	-23%	9%	x	2%
Cc1[nH]c2ccccc2c1C(=O)COC(=O)C1CC(=O)N(Cc2ccco2)C1 (stereo unspecified)	-24%	10%	-1%	-4%	-2%
CCOC(=O)/C(C#N)=C/c1cccc(C)c1	-12%	-4%	6%	7%	2%
COc1ccc2c(C)c(CC(=O)NCc3ccccc3Cl)c(=O)oc2c1OC	-14%	-1%	45µM*	x	-7%
CC(=O)N/C(=C/c1ccccc1)c1ccncc1	3%	x	x	x	28%
CCOc1ccc2noc3c2c1C(=O)c1ccccc1-3	14%	-15%	17%	3%	3%
O=c1c2c(nc3cc(-c4ccccc4Cl)[nH]n13)CCS2	-16%	0%	35µM*	-12%	-8%
Cc1nn(Cc2nc(-c3cccs3)no2)c(C)c1Br	-1%	-13%	35µM*	-5%	0%
Cc1c(C(=O)O)cccc1-c1ccc(/C=C2/NC(=O)N(c3ccccc3)C2=O)o1	u	22µM*	18µM*	-19%	u
O=C(O)/C(=C\c1cccc(O)c1)c1ccc(S(=O)(=O)N2CCCC2)s1	u	35µM*	x	-4%[11.6 µM]	u
